In PubChem BioAssay AID1508600 (Functional Genomics Laboratory (NCATS/FGL), 2020) one finds z-score data, which are given here for 107 sequences.

In all, about 53,000 sequences went through this assay and about 3,700 (7%) were called active. Shown is part of a subset that was picked to be rich in actives. A number with no mark means an inactive call.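 The calls were made as follows: active = gene knockdowns whose robust z-score for IL-1 alpha signal is at least 2 or at most -2, so actives lie on both sides; inactive = the rest.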

This test in a line: Components of the Cytosolic LPS Sensing Pathway: Gene Identification via Genome-wide siRNA Screen.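 Also: robust z of the log signal after scaling to non-targeting control siRNA wells of the plate.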 The following applies: RAW264.7 macrophages, IL-1a HTRF, actives lie on both sides, screened at 100 nM (by protocol), cells primed 5 h with Pam3CSK4 first. Put shortly: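 Supernatant IL-1a by HTRF from RAW264.7 cells primed with Pam3CSK4 (5 hours) and transfected with LipidA (24 hour) after 48h siRNA knockdown at 100 nM; cell viability checked with CellTiter-Glo.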
(In TR-FRET formats the signal depends on donor and acceptor labels being close together.)
Turning to GGGACAAUUAGAAAGACAUTT against Mtif2, the z-score is 0.982.
With GCUGGUGCAUUACUGAGGUTT against Olfr69 the figure was 0.434; with CGUGGUGCAGAAUUUUUAUTT against Cldn14, 1.13; with GGCACCAAGCUCGAUGAUGTT against Sh3gl2, -1.41.
Consider GGUACCUAUGCCAGUUUUGTT against Aqp12, for which the z-score is 2.89 (active).
On to GGAACUUCAUUGAACUAUGTT against Trmt2b, for which the z-score was -0.363.
Regarding GGCUGAAUAAAAUAAGUGUTT against Adra1a, the z-score is -1.1.
With GGCAAACGAUAAAGAAAUCTT against Ptp4a2 the figure was 1.58.
With GGCAAUUUCUAAACAGGGATT against Atp6v1f the figure was -2.01 (active); with GCUGCUCAAGUUGUGGUGATT against Sord, 1.56.
With GGUUGUUGUGACCUUCCUGTT against Bod1 the figure was -2.65 (active); with GCAGGAACACUGGUUUGAATT against Otud5, -0.653; with GCCCUGGAUCAUUGAGUGATT against Atp2b1, 0.749.
As for GCAACUGUUCUACGUCUGATT against Tmprss2, the z-score is 1.63.
As for GGAGUUCCUCAUGAAGAUGTT against Tmem241, the figure is -1.27; as for GGUUAUUCUGGCUAUGGGCTT against Taf15, -2.22 (active).
With CCAUACAGAGGUGACAGUUTT against Olfr816, the z-score is -0.23.
With GCAGAUGCGCUUGGAACUUTT against Pde4b, the z-score was 0.0658.
As for GGGCAAUGAUUUCGCCUUCTT against Ninj1, the figure is 0.337.
As for GCACGUCCUCGAUCUCUGUTT against Extl3, the figure is -0.705; as for GGCUUUGGCGAUAAGACAUTT against Glud1, 2.29 (active); as for GCUUAUUCCCAGGAGACCATT against Dmrtc2, -0.764.
As for GGUAAUGAGACGCGGUUUATT against Ina, the figure is 0.202; as for GGUAAAAGACUAAAGAAGATT against Coch, -0.485; as for UCUUACAAACUAGCUCUCCTT against Crabp2, -0.777.
GCACAAGACUAACAAUACGTT against Sptbn2: the z-score is -1.26.
As for UAUUAAACUCUUGAGACCGTT against Oxa1l, the figure is -0.571; as for GUUCUGAAAAUAGAAUAAUTT against Vmn1r16, 0.237; as for GCACUAGCAGACUAGGUGATT against Zbtb26, -2.07 (active).
For GGACAAUUGAAUACCUAGATT against Hadha, the z-score was 0.151.
With GGAGUUGAAUGGCUCUGGATT against Usp26 the figure was -2.11 (active); with CCUUAAUAAAUCUAGUGGCTT against Stmn3, -0.567; with GGACCAGAUUGCUAAUGAGTT against Fam13a, -0.0932.
On to GGUCUACGACCGAUGUUCUTT against 9530003J23Rik, for which the z-score is 0.729.
With UCGGCCAUGUAGUAUGGGATT against Xlr3a the figure was 0.42; with GCCAAUCUGAACUUGUGUUTT against Plet1, -0.931; with GGUUUUCCUGUUCAAUUCUTT against Olfr586, 2.4 (active).
In the case of GCCUAUCAAUGUGUAUCUUTT against Tcf21, the z-score was -0.497.
As for GGUGAACUUCUUUGGUGCATT against Hsd11b2, the figure is 0.0519; as for CCAGAGCCCAAGCCAAGUUTT against Nanos3, 0.639; as for GAAAGGAAAGCUAGCCAUGTT against Gm5622, 0.614.
GGAGCUGUUGAAAGAAUAUTT against Relt: the z-score is 2.63 (active).
GCACGAUCUUCCAAACCCUTT against Dhh: the z-score was -1.25.
GGUAGAGAGCUCAACAGGGTT against Klrb1c: the z-score is 0.287.
As for CCAAUGCUUGUGAUAAGCCTT against Krt33a, the figure is -0.105; as for GCACUACAUUGUGGCUGUCTT against Itpr3, -2.57 (active).
Turning to GCACGGUCAAGUUUUGAUUTT against Prkaa2, the z-score was -0.792.
As for UCCACUUCACUAAUCCUGUTT against Vmn2r43, the z-score was -2.52 (active).
On to GAUUGUGCCUUAUCUCUAATT against Vmn1r203, for which the z-score is 1.28.
As for GGAAACCUACCAAGAAACGTT against Fam234a, the figure is -0.293.
With CCUUAUGCAUGACUUGAGUTT against Exoc4 the figure was -0.2.
Regarding CGUAGACUUAACCUACAAATT against Dync2h1, the z-score was 1.88.
As to CCGUUUUGUCUGAAUUCCCTT against 4930515G01Rik, the z-score is -2.14 (active).
With GGAAGAGUGACUUGUGCAATT against Slc28a2, the z-score is 0.0125.
As for GGUUUACCCAUCUUGGCCATT against Vwf, the figure is -0.501; as for GGGAUCAGGCCAUUUCCAUTT against Vav2, 2.26 (active).
As for GCACUGAGCUUGACAAAGATT against Upp2, the figure is -0.174; as for CCAGUAAACCGAGACCAUUTT against Nsfl1c, 2.02 (active); as for GCACUCCACUCUUCCAUCATT against Cxcl16, 0.35.
GGACAAAUGACUGGUACCCTT against Gorasp2: the z-score was -0.314.
With GGAUGGAGAUUAUGAAGAGTT against Pcsk9 the figure was -0.248.
With GGGUGGACCUUCGGAAUUATT against Mrpl23 the figure was 1.52; with GCUGGCAGUUUGUAAGUAGTT against Faxc, -0.653.
With UGGUACCACCAUUUUUACCTT against Olfr452 the figure was -1.2; with CCUGAGUCAGAUUCAUUUATT against Pten, 0.292; with CCAAGAUGGGUUCAUCUCUTT against Cabp5, 2.39 (active).
On to CCUGUUAAUGACACCCACGTT against Slc37a2, for which the z-score is -0.886.
Turning to GGUCAAAACAUGUUGAAGGTT against B330016D10Rik, the z-score is 0.15.
As for UUCUGUGAUCAUGUCUUCUTT against Tuba1b, the figure is -1.6; as for GGAGAAGCCAAAAGAAUGCTT against Xrn2, -0.76.
For GGGACAGUUGACUUUUUAUTT against Cntn4, the z-score is 0.147.
With GGGACAAGAAGAACAAGAGTT against Srp14 the figure was -1.33.
With GGGAAGAGAAAACUGGACUTT against Xrcc1 the figure was 3.01 (active); with GCGAAAAAGAUCGUCCUUGTT against Polr3a, -0.444.
GUCCUCUUCUGGUUCUCAGTT against Vmn1r52: the z-score is 0.246.
For the sequence CCAGCCUCUUCUAAUACACTT against Preb, the z-score is -0.413.
Regarding GGCCCAACCUUGGAUCUUUTT against Nudt22, the z-score was 0.751.
As for “GGUUCUUUUCAGCUCAUUATT against Toporsl”, the z-score is -0.0962.
As for GCAUACGUGUUCAAUGGUGTT against Ppef2, the figure is -0.541; as for CCUUAAGACCGGAUUUUUUTT against Cyp4f14, 0.64; as for GGACUACAGUCAUUAUUCATT against Sycp2, 3.25 (active).
With GGCCAGUAGAUCCUUCUAATT against Fgf16 the figure was 0.406.
As for CCAACAAAUUCUGGUGGGATT against Ccdc84, the z-score was 0.578.
With GGUCCUACUAUAACCUGCGTT against Gdf3, the z-score is -0.103.
With GGAAGAUUCCGACUUUAUUTT against Irs4 the figure was 0.69.
As for GGAAAUCCUGGGACAGAACTT against Htatip2, the figure is -2.42 (active).
With GCGACUACAAGGAUACCCUTT against Krt71 the figure was 0.169.
Regarding CCAUACACAUGUAAUUCUCTT against Zmat3, the z-score is -0.159.
For GGAUCAUUGUUCUCUCAAGTT against Psmg2, the z-score is 0.186.
As for GCUAUGACCGGAGGUUCUATT against Morn5, the figure is 0.555; as for “GGAUACACUGUUUGAAUGUTT against Cks1b”, 0.00229.
Take GCCUACACCAGUCCUUUGATT against Baiap2l1: the z-score was 0.509.
With GGGAAACACAAUUUACCUUTT against Elf1 the figure was 3.18 (active); with GGCUAUCCUCUUUUACCAUTT against Dele1, -0.374.
With GGUGGAGACACUGAAGGUUTT against Akap1 the figure was 0.314; with GGAAUAGGACCUAUGUCUGTT against Nr2e1, -0.455; with GGAUGAAAAUCUCUGUCCUTT against Trpa1, 0.604.
As for GCGGAGAGAUCAAAGCGAUTT against Iltifb, the figure is -2.05 (active); as for GGAGUUCCUCAAGAAUUUUTT against Arpc4, -1.39; as for CCAUUCCUACAGCAUGCGUTT against Slc27a1, 0.523.
As for GCCCUCAUCAGAAGAAACUTT against Cox7b2, the z-score is 0.864.
With GGGCUGAGGAGAAAAUGCATT against Meg3 the figure was -2.37 (active); with CCACAUGUUUGUCUCAAAATT against Gskip, 1.28; with GGUUUUCCAUCUCCUCCAGTT against Klrc1, 0.789.
With GGGUAUAUUUCCUUCCAGCTT against Dock4 the figure was -0.105; with CCUGCAUACGAAGUACAUATT against Bsg, 2.75 (active); with GGUAUGAAACCGUAUAAAUTT against Zfp60, 0.00529.
